# From PubChem BioAssay
# Unmarked numbers belong to inactive results. The list shows a part of the results. Activity calls are given as the source filed them.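 The calls were made as follows, unless noted: active = inhibition above a limit from the primary screen, the mean over all compounds plus 3 SD (cut at about 19% in these data); inactive = the rest.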
# How the values were obtained:
# [1] = test system: Fam108b (Abhd17b) serine hydrolase [Mus musculus]; assay: inhibition of Fam108b (Abhd17b) hydrolase – biochemical, fluorescence polarization, triplicate, counter-screen for RBBP9 inhibitor project, confirmation (AID 1978); conditions: recombinant Fam108b, FP-Rh probe fluorescence polarization; at 9.51 µM; hits give high values;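 also: 0% = median of active Fam108b wells and 100% = catalytically dead S170A mutant; inhibitors free the probe so polarization falls as inhibition rises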
# [2] = target: Glutathione S-transferase omega-1 (Homo sapiens) (UniProt P78417); assay: recombinant GSTO1 blockers, retest – biochemical, fluorescence polarization, triplicate, counter-screen for RBBP9 inhibitor project, confirmation (AID 2176;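 active = inhibition above the primary screen's cutoff, its mean inhibition plus 3 SD, cut at about 35% in these data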;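 also: loss of polarization as inhibitors block binding of rhodamine sulfonate ester activity probe; 0% = GSTO1 with DMSO and 100% = wells lacking GSTO1 enzyme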); conditions: recombinant GSTO1, probe fluorescence polarization; at 5.96 µM; hits give high values
# [3] = target: Platelet-activating factor acetylhydrolase (Homo sapiens) (UniProt Q13093); assay: inhibition of plasma PAF acetylhydrolase – biochemical, fluorescence polarization, human, confirmation (AID 463230;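 active = mean inhibition of the triplicate above the hit cutoff set for the earlier primary screen, cut at about 25% in these data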;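 also: 0% = enzyme with DMSO and 100% = wells lacking pPAFAH enzyme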); conditions: recombinant pPAFAH, FP-Rh probe fluorescence polarization; at 3.39 µM; hits give high values
# [4] = target: Toll-like receptor 9 (Homo sapiens) (UniProt Q9NR96); assay: disruptors of TLR9 binding to MyD88 – cell-based, CHO, BLA complementation, fluorescence, triplicate, confirmation (AID 540250;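 active = mean inhibition across three repeats above about 21% taken from the earlier screen, limit read from the data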;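 also: blue over green emission ratio reports constitutive TLR9 MyD88 association via BLA complementation; 0% = DMSO vehicle wells and 100% = clavulanate BLA inhibitor wells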); conditions: CCF4 FRET ratio, at 4.98 µM, hits give high values
# [5] = BLA reporter readout interference – cell-based, fluorescence, artefact control for TLR9-MyD88 binding inhibitor project (AID 540251;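 active = mean inhibition above a 50% cutoff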;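 also: counterscreen of TLR9-MyD88 hits on CMV-driven BLA in CHO-K1 cells; 0% = DMSO alone and 100% = clavulanate blocking BLA; higher means less blue over green ratio so more BLA blockade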); conditions: CHO-BLA cells, CCF4 FRET ratio, at 4.98 µM, hits give high values
# [6] = CHO cell viability loss – luminescence, single concentration, cytotoxicity control for TLR9-MyD88 binding inhibitor project (AID 588336; in the data active = inhibition above about 11%); conditions: TLR9-MyD88 CHO cells cytotoxicity, at 4.98 µM, hits give high values
# [7] = suppression of KLF5 promoter-driven luciferase – DLD-1 cells, luminescence, confirmation (AID 1834;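 active = inhibition above a set limit taken from the earlier primary screen, cut at about 63% in these data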;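 also: 0% = DMSO wells and 100% = LY294002 at 200 µM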); conditions: DLD-1 KLF5 promoter firefly luciferase reporter, at 4 µM, hits give high values
# [8] = IEC-6 intestinal cell killing – luminescence, triplicate, cytotoxicity control for KLF5 inhibitor project (AID 1905; in the data active = inhibition above about 23%;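 also: cells exposed to compounds for 48 hours before viability read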); conditions: IEC-6 rat intestinal cells, viability luminescence; at 4 µM; hits give high values
# [9] = BSA probe fluorescence interference – biochemical, TAMRA-labeled BSA, counter-screen for TCR-CD3 interaction inhibitor project (AID 652035; in the data active = inhibition above about 23%;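 also: 0% = buffer low control and 100% = reference high control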); conditions: TAMRA-labeled BSA probe fluorescence counterscreen; at 9.4 µM; hits give high values
# [10] = test system: T-cell receptor (TCR)-CD3 interaction, human; assay: blockers of TCR binding to CD3 – biochemical, fluorescence, TAMRA-labeled TCR probe, confirmation (AID 652036; in the data active = inhibition above about 19%); conditions: TAMRA-labeled TCR probe fluorescence binding assay; at 9.4 µM; hits give high values
# [11] = target: Protein-arginine deiminase type-4 (Homo sapiens) (UniProt Q9UM07); assay: protein arginine deiminase 4 blockade, retest – biochemical, fluorescence polarization, confirmation (AID 488796;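 active = mean inhibition across replicates above the hit cutoff set by the earlier primary screen, cut at about 15% in these data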;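 also: inhibitors block active-site labeling by the probe so polarization falls; 0% = PAD4 with probe and DMSO and 100% = probe without PAD4 enzyme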); conditions: recombinant PAD4, RCA probe fluorescence polarization; at 6.36 µM; hits give high values
# [12] = target: Protein phosphatase methylesterase 1 (Homo sapiens) (UniProt Q9Y570); assay: human PME-1 methylesterase inhibition confirmation – biochemical, fluorescence polarization, FP-Rh probe, triplicate (AID 2171;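 active = inhibition above the hit cutoff set in the earlier primary screen, cut at about 27% in these data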;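 also: 0% = enzyme with DMSO and 100% = wells lacking PME-1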); conditions: recombinant PME-1, FP-Rh probe fluorescence polarization; at 5.9 µM; hits give high values
# [13] = test system: transactivating tegument protein VP16 (Human herpesvirus 1); assay: compounds suppressing VP16-driven luciferase signal – cell-based, luminescence, single concentration, counter-screen for SRC2 inhibitor project (AID 652007; in the data active = inhibition above about 36%); conditions: cell-based VP16 transactivation luciferase reporter, at 8.9 µM, hits give high values
# [14] = target: Nuclear receptor coactivator 2 (Homo sapiens) (UniProt Q15596); assay: inhibition of GAL4-SRC2 driven luciferase expression – cell-based, luminescence, HEK293, triplicate, confirmation (AID 652008;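 active = mean inhibition above 46.5%, the solvent-only control mean plus 3 SD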;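 also: 0% = DMSO-treated cells and 100% = Gossypol at 36 µM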); conditions: HEK293 GAL4-SRC2 luciferase reporter, at 8.9 µM, hits give high values
# [15] = VP16-driven transactivation reporter suppression – cell-based, luminescence, HEK293, counter-screen for COUP-TFII antagonist project (AID 687007; in the data active = inhibition above about 13%); conditions: HEK293 Gal4-VP16 luciferase reporter, at 8.5 µM, hits give high values
# [16] = target: COUP transcription factor 2 (Homo sapiens) (UniProt P24468); assay: retest of COUP-TFII reporter suppressors – cell-based, luciferase reporter, HEK293, triplicate, confirmation (AID 687008;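 active = mean inhibition over three repeats above a set limit taken from the earlier primary screen, cut at about 38% in these data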;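 also: 100% = cells given the luciferase reporter alone without the COUP-TF2 vector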); conditions: HEK293 NGFI-A luciferase reporter, luminescence; at 8.5 µM; hits give high values
# [17] = target: Serine protease HTRA1 (Homo sapiens) (UniProt Q92743); assay: confirming inhibition of human HTRA1 – biochemical, fluorescence polarization, confirmation (AID 540248;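 active = mean inhibition over three repeats above a set limit taken from the earlier primary screen, cut at about 37% in these data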;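 also: 0% = HTRA1 with DMSO and 100% = wells lacking HTRA1; inhibitors block probe binding so polarization drops and inhibition rises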); conditions: recombinant HTRA1, FP-rhodamine activity-based probe, at 5.96 µM, hits give high values
# [18] = target: Bcl-2-like protein 1 (Homo sapiens) (UniProt Q07817); assay: Bcl-xL BH3-peptide displacement, hit confirmation – biochemical, fluorescence polarization, counter-screen for MCL1 inhibitor project (AID 2166;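 active = inhibition above a cutoff equal to the mean inhibition of all tested compounds plus 3 SD, cut at about 30% in these data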); conditions: GST-Bcl-xL / FITC-Bim BH3 peptide FP binding; at 10.9 µM; hits give high values
# [19] = target: Induced myeloid leukemia cell differentiation protein Mcl-1 (Homo sapiens) (UniProt Q07820); assay: MCL1-BIM peptide interaction disruptors – biochemical, fluorescence polarization, triplicate, confirmation (AID 2168;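 active = inhibition above the average of all tested compounds plus 3 SD, cut at about 40% in these data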;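 also: 0% = DMSO wells and 100% = unlabeled Bim-BH3 control peptide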); conditions: GST-MCL1 / FITC-Bim-BH3 fluorescence polarization; at 10.9 µM; hits give high values
# [20] = target: (Lyso)-N-acylphosphatidylethanolamine lipase (Mus musculus) (UniProt Q8VD66); assay: mouse ABHD4 hydrolase blockers, triplicate – biochemical, fluorescence polarization, confirmation (AID 720658;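 active = mean inhibition across replicates above the hit cutoff set in the primary screen, cut at about 30% in these data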;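 also: 0% = wild-type ABHD4 with DMSO and 100% = catalytically dead S159A mutant with DMSO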); conditions: purified mABHD4, FP-Rh probe fluorescence polarization; at 8.92 µM; hits give high values
# [21] = target: Photoreceptor-specific nuclear receptor (Homo sapiens) (UniProt Q9Y5X4); assay: corepressor-releasing ligands of human NR2E3 – biochemical, TR-FRET, confirmation (AID 2379; in the data active = activation above about 20%); conditions: cell-free NR2E3 corepressor release, 5 h, at 3.98 µM, hits give high values
# [22] = target: Peroxisome proliferator-activated receptor gamma (Homo sapiens) + Nuclear receptor corepressor 2 (Homo sapiens) (UniProt P37231+Q9Y618); assay: agonists of PPARg-NCOR2 corepressor interaction, counter-screen for NR2E3 agonist project, biochemical, TR-FRET (AID 504787; in the data active = inhibition above about 20%;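 also: 0% = DMSO vehicle and 100% = wells without protein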); conditions: TR-FRET PPARg-NCOR2 coregulator interaction, at 3.98 µM, hits give high values
# (Lyso)-N-acylphosphatidylethanolamine lipase (Mus musculus), sequence (Q8VD66 whole entry, looked up): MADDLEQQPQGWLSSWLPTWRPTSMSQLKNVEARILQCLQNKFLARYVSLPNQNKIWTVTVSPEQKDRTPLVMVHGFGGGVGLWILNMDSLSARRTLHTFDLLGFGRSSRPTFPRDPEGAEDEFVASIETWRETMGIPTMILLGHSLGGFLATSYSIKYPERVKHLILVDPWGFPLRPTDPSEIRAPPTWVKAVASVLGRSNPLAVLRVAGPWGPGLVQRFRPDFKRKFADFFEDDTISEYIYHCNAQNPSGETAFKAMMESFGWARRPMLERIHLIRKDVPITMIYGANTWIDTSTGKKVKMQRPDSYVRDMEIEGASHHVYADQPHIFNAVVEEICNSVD
# Induced myeloid leukemia cell differentiation protein Mcl-1 (Homo sapiens), sequence (Q07820 whole entry, looked up): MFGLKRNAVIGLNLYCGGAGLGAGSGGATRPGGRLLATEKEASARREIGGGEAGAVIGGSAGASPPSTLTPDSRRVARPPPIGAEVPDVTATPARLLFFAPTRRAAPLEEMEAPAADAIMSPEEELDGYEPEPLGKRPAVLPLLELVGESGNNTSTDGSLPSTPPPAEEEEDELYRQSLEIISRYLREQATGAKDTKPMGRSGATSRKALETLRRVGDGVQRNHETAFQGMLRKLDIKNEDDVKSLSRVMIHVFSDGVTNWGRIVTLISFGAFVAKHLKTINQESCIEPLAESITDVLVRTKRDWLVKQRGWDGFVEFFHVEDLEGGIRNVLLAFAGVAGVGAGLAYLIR
# Protein phosphatase methylesterase 1 (Homo sapiens), sequence (Q9Y570 whole entry, looked up): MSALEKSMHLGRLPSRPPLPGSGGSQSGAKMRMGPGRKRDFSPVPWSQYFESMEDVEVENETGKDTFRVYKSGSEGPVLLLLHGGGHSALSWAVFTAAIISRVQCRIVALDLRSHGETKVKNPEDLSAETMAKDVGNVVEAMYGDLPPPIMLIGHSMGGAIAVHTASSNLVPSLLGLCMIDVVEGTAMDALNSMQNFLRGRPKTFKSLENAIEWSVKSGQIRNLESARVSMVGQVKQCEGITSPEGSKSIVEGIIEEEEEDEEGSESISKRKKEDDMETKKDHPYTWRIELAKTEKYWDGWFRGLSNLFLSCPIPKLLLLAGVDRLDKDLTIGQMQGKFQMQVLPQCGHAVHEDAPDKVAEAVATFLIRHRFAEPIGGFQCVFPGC
# Platelet-activating factor acetylhydrolase (Homo sapiens), sequence (Q13093 whole entry, looked up): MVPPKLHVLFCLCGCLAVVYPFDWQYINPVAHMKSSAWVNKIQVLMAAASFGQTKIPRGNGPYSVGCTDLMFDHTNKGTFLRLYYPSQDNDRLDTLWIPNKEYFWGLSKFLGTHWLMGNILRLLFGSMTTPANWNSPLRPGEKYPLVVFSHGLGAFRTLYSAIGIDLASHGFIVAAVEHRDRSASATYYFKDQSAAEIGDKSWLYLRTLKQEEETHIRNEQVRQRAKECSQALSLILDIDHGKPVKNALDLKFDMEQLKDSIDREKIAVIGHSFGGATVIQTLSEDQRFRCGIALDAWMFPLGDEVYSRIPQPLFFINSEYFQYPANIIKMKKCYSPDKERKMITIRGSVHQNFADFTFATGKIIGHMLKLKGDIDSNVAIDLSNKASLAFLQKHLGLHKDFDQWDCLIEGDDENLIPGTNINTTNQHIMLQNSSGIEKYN
# Glutathione S-transferase omega-1 (Homo sapiens), sequence (P78417 whole entry, looked up): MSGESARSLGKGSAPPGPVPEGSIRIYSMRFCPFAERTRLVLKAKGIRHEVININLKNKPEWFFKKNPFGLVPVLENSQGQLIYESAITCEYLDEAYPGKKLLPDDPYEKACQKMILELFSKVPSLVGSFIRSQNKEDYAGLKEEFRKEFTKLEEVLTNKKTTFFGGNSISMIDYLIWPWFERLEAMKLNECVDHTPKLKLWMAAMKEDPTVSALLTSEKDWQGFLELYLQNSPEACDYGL
# Bcl-2-like protein 1 (Homo sapiens), sequence (Q07817 whole entry, looked up): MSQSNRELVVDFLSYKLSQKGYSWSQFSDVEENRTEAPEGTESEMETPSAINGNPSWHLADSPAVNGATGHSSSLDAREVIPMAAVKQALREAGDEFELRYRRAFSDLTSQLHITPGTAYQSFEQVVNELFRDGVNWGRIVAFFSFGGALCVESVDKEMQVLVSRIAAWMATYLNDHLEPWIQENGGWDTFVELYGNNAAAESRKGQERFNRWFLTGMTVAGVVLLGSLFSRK
# Protein-arginine deiminase type-4 (Homo sapiens), sequence (Q9UM07 whole entry, looked up): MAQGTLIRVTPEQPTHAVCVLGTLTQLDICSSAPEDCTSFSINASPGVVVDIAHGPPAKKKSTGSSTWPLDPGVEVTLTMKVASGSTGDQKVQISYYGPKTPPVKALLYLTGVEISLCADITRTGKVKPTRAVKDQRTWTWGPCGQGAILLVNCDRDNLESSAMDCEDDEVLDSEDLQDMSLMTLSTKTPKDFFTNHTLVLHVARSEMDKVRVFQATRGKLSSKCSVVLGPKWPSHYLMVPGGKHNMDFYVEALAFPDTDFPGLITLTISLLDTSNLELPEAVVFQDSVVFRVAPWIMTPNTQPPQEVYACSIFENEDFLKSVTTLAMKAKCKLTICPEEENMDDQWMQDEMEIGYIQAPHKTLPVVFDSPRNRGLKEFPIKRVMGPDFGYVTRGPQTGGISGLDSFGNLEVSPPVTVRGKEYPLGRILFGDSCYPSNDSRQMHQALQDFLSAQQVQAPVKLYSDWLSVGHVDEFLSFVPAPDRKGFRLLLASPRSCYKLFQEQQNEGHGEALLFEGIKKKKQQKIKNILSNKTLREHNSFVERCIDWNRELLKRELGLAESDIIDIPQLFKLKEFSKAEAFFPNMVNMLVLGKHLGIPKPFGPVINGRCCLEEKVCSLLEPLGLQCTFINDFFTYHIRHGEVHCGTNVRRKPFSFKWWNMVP
# Nuclear receptor coactivator 2 (Homo sapiens), sequence (Q15596 whole entry, looked up, the tested form may be a part): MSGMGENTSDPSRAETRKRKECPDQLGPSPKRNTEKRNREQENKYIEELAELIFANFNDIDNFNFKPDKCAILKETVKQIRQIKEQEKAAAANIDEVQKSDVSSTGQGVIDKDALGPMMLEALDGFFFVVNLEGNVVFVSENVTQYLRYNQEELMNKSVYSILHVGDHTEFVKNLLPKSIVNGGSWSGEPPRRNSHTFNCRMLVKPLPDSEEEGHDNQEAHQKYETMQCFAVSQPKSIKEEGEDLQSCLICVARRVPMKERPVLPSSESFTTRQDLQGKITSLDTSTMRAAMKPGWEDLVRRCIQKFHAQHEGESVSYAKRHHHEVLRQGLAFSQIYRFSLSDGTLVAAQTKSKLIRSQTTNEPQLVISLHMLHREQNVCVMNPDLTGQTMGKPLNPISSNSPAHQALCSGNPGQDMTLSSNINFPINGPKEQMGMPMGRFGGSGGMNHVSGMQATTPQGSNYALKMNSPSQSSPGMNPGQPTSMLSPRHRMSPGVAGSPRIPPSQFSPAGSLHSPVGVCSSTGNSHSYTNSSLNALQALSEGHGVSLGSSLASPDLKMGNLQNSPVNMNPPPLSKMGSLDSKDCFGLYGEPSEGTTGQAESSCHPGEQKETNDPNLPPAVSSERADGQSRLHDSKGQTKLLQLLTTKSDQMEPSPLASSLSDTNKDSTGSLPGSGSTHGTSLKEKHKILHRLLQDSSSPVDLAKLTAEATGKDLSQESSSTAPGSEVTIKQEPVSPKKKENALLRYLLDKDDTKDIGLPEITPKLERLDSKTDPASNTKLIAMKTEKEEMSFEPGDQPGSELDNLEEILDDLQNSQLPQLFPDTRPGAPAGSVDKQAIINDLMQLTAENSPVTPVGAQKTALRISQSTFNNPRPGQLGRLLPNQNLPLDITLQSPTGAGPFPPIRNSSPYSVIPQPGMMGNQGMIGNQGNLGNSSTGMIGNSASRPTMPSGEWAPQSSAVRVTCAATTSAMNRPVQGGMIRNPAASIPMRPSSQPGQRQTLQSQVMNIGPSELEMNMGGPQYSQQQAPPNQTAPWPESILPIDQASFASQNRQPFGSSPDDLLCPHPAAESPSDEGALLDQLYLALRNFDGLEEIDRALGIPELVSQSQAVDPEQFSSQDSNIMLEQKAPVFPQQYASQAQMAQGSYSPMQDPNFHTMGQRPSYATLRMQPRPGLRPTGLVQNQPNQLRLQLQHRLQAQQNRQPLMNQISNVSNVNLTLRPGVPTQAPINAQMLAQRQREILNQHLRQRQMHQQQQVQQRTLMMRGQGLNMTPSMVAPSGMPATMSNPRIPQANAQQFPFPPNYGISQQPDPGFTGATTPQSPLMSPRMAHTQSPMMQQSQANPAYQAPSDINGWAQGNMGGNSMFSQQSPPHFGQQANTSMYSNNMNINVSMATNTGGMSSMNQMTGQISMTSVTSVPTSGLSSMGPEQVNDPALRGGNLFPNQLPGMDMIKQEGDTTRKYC
# Photoreceptor-specific nuclear receptor (Homo sapiens), sequence (Q9Y5X4 whole entry, looked up): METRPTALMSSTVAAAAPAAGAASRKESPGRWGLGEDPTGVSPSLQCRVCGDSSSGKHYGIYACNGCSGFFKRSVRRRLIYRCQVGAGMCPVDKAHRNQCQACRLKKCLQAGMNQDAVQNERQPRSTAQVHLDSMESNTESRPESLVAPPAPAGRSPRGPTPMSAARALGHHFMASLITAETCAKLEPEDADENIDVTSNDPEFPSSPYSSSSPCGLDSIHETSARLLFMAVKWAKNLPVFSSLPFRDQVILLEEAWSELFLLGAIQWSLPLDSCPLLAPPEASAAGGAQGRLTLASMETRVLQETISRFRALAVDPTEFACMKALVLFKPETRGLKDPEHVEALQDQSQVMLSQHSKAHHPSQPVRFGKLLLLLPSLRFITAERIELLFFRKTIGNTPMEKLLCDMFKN
# COUP transcription factor 2 (Homo sapiens), sequence (P24468 whole entry, looked up): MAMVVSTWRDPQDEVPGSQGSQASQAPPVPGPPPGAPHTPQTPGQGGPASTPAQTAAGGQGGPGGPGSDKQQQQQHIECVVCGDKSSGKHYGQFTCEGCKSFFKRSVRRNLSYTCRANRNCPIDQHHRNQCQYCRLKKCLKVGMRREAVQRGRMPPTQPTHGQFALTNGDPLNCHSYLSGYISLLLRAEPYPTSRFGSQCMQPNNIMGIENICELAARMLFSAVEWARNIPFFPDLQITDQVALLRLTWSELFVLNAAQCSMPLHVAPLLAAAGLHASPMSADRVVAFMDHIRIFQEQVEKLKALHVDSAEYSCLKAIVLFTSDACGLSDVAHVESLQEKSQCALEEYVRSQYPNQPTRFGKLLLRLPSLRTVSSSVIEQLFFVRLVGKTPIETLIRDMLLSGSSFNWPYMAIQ
compound,measurement,setting,value
COc1ccc(OC)c(Nc2nc(-c3ccc(O)c(O)c3)cs2)c1,inhibition,[1],-20.9%
same,inhibition,[2],2.96%
same,inhibition,[3],50.8% (active)
Oc1oc(-c2ccccc2Br)nc1/C=N/c1ccccn1,inhibition,[1],68.7% (active)
Cc1cccc2cc3c(N)c(C(=O)N4CCCc5ccccc54)sc3nc12,inhibition,[1],4.65%
same,inhibition,[4],15.4%
same,inhibition,[5],12.7%
same,inhibition,[6],33.7% (active)
COC(=O)CSc1nccc(-c2cccs2)n1,inhibition,[1],-1%
CCCCC(=O)Nc1nc(C)c(-c2csc(Nc3ccc(Cl)cc3)n2)s1,inhibition,[1],8.42%
O=C(NC1CC1)c1ccc(-c2ccccc2)cc1,inhibition,[1],-4.72%
C/C(=N\Nc1cccc(C(=O)O)c1)c1ccc2c(c1)Nc1ccccc1S2,inhibition,[1],26.1% (active)
Cc1ccc(-c2nc3c(cnn3-c3ccccc3)c(=O)o2)cc1,inhibition,[1],16.2%
CN(NC(=O)c1ccccc1F)c1nc(C(F)(F)F)nc2ccccc12,inhibition,[7],77% (active)
same,inhibition,[8],59.6% (active)
same,inhibition,[9],4.94%
same,inhibition,[10],2.71%
O=C(Nc1ccc(-c2csc(Nc3cccc(C(F)(F)F)c3)n2)cc1)c1cccc(C(F)(F)F)c1,inhibition,[1],33.6% (active)
CC[N+](C)(CC)CCC[n+]1c(-c2ccccc2)c2cc(N)ccc2c2ccc(N)cc21,inhibition,[1],61.8% (active)
same,inhibition,[2],85.8% (active)
O=C(CCn1c(SCC(=O)c2ccccc2)nc2ccccc2c1=O)NCc1ccc(F)cc1,inhibition,[1],-13.1%
same,inhibition,[11],-0.06%
Oc1ccc(C2Nc3cccc4cccc(c34)N2)cc1,inhibition,[1],14.4%
same,inhibition,[12],12.9%
Cc1ccc(-c2cn3cc(C)ccc3n2)cc1,inhibition,[7],85% (active)
same,inhibition,[8],8.78%
same,inhibition,[13],45.9% (active)
same,inhibition,[14],69.2% (active)
same,inhibition,[15],20.1% (active)
same,inhibition,[16],43.9% (active)
Cc1ccc(C2C3=C(Nc4[nH]n(-c5ccccc5)c(=O)c42)c2ccccc2C3=O)cc1 (configuration not stated),inhibition,[1],56.8% (active)
COc1ccc(NS(=O)(=O)c2cc(NC(=O)CC(=O)c3ccc([N+](=O)[O-])cc3)ccc2C)cc1,inhibition,[1],44.3% (active)
same,inhibition,[12],-1.55%
same,inhibition,[17],28.7%
C/C(=C\c1ccco1)C1Nc2cccc3cccc(c23)N1,inhibition,[1],26.3% (active)
COc1ccc(C2C=C(c3ccc(Br)cc3)Nc3nc(NS(C)(=O)=O)nn32)cc1 (configuration not stated),inhibition,[18],133% (active)
same,inhibition,[19],167% (active)
c1ccc(CSc2nnc(-c3ccco3)c(-c3ccco3)n2)cc1,inhibition,[1],1.53%
same,inhibition,[18],13.9%
same,inhibition,[19],59.9% (active)
same,inhibition,[2],33.6%
same,inhibition,[3],33.6% (active)
COc1ccc(-c2nc(CS(=O)CC(=O)NCc3ccccn3)c(C)o2)cc1 (configuration not stated),inhibition,[1],23.4% (active)
same,inhibition,[18],96.8% (active)
same,inhibition,[19],125% (active)
O=[N+]([O-])c1cc(Cl)cc(/C=N/NC(=S)Nc2cc(S(=O)(=O)N3CCOCC3)ccc2Cl)c1O,inhibition,[1],46.8% (active)
same,inhibition,[18],24.4%
same,inhibition,[19],42.4% (active)
same,inhibition,[17],125% (active)
same,inhibition,[9],-14.9%
same,inhibition,[10],38.1% (active)
same,inhibition,[20],77.1% (active)
COc1ccc2nc(Nc3nc4cc5c(cc4s3)OCCO5)sc2c1,inhibition,[1],-9.21%
COc1cccc(C2Nc3cccc4cccc(c34)N2)c1,inhibition,[1],12.6%
C=CCNc1nnc(SCC(=O)N2CCCCC2)c2ccccc12,inhibition,[18],55.6% (active)
same,inhibition,[19],67.8% (active)
COc1ccc(-c2onc3ccc(C(C)=O)cc23)cc1,inhibition,[18],172% (active)
COc1ccc(/C=C/C(=O)OCC(=O)Nc2cccc(Oc3ccccc3)c2)c(OC)c1,inhibition,[1],47.3% (active)
COCCOC(=O)c1sc(=S)n(CCOC)c1N,inhibition,[1],19.6% (active)
same,inhibition,[18],85.4% (active)
same,inhibition,[19],131% (active)
same,inhibition,[12],21.3%
same,inhibition,[9],42.3% (active)
same,inhibition,[10],33.1% (active)
same,inhibition,[20],47.4% (active)
COCCN(CCOC)c1nc(N)c2c(N)nc3c(c2c1C#N)CC(=O)N3Cc1ccc(Cl)cc1,inhibition,[18],9.48%
same,inhibition,[19],4.93%
COCCNC(=O)Nc1ccc2nc(-c3ccco3)c(-c3ccco3)nc2c1,inhibition,[1],17.4%
same,inhibition,[18],104% (active)
same,inhibition,[19],136% (active)
same,inhibition,[2],64.7% (active)
same,activation (reported as inhibition),[21],-0.99%
same,inhibition,[3],33.1% (active)
same,inhibition,[11],1.02%
same,inhibition,[22],-6.1%
same,inhibition,[9],-14.8%
same,inhibition,[10],41.6% (active)
Clc1ccccc1CSc1nnc(-c2ccco2)c(-c2ccco2)n1,inhibition,[1],1%
same,inhibition,[2],23.6%
same,inhibition,[17],2.03%
same,inhibition,[20],27.6%
COc1ccc(-c2csc(NC(=O)COC(=O)Cc3ccc(Cl)cc3Cl)n2)cc1,inhibition,[1],3.19%
Cc1ccc(NS(=O)(=O)c2ccc(N/N=C/c3ccccc3OCC(=O)O)c([N+](=O)[O-])c2)c(C)c1,inhibition,[1],17.7%
same,inhibition,[12],74.8% (active)
same,inhibition,[3],84.3% (active)
same,inhibition,[17],50.2% (active)
Cc1nc(NC(=O)c2cccc(Cl)c2)sc1-c1csc(Nc2cccc(Cl)c2)n1,inhibition,[1],9.74%
